Compound activity (PubChem)
The list is not random: actives were taken first. Their share in the collection is about 2.4%.
Insulin prom inh = TRM-6 insulin promoter activity inhibition | TRM-6 cells (human fetal islet line), insulin promoter-eGFP reporter, imaging; reporter expression induced with tamoxifen | inhibition, % at 2 µM | actives 0.9% (n = 130,000);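 active = inhibition above the mean plus 3 SD, with well images judged a real hit on visual review, cut at about 60% in these data, passing the limit was not always enough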
PGE2 EP2 inh = blocks the human prostaglandin E2 receptor EP2; P43116; C6 glioma cells expressing human EP2, cAMP TR-FRET; cells stimulated with saturating PGE2; inhibition, % at 25 µM; actives 0.52% (n = 260,000); AID 1422;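 active = percent inhibition above 40 after rounding to a whole number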;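 note: rat C6 glioma host cells with rolipram phosphodiesterase inhibitor present; the protocol text gives 20 µM as final concentration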
S1P4 agonist = agonists of human S1P4 receptor. O95977. S1P4-expressing cell line, agonist reporter assay. activation, % at 4.98 µM. actives 0.35% (n = 220,000); in the data active = activation above about 11%;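 note: 0% = DMSO vehicle and 100% = reference agonist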
S1P3 antagonist = antagonists of human S1P3 receptor. Q99500. CHO S1P3 NFAT-BLA reporter, FRET fluorescence, antagonist mode. inhibition, % at 4.98 µM. actives 0.27% (n = 170,000);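 active = inhibition above the plate cutoff, the mean inhibition of test wells on that plate plus 3 SD, cut at about 28% in these data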;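 note: cells challenged with S1P at its EC80 of 0.8 µM; blue over green emission ratio from cleaved BLA substrate after 4 h stimulation; 0% = S1P-stimulated wells and 100% = unstimulated DMSO-only wells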
Target sequence (Q99500 whole entry, looked up): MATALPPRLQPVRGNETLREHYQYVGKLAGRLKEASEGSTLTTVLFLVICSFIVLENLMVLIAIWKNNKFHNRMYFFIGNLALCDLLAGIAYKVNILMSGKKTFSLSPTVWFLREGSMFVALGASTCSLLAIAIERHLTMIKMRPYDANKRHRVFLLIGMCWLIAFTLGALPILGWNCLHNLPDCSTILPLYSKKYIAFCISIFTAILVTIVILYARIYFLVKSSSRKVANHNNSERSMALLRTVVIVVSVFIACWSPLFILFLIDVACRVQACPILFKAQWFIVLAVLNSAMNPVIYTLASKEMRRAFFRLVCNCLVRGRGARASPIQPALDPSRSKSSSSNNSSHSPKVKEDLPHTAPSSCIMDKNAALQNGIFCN
EP2 mod = modulates human prostaglandin E2 receptor EP2 signaling; P43116; EP2-expressing cells, cAMP HTRF FRET, PGE2 co-stimulation; induction, % at 25 µM; actives 0.83% (n = 260,000); AID 940;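 active = compounds whose cAMP rise, as percent of the full-agonist control response, exceeds 60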;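 note: rat C6 glioma line stably carrying human EP2 under a CMV promoter; the protocol text gives 20 µM as final concentration; 100% = response of wells given 1 µM PGE2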
S1P4 antag = antagonists of human S1P4 receptor; O95977; S1P4-expressing cells, antagonist mode, reporter read-out; actives 0.26% (n = 220,000); inhibition, % at 4.98 µM; AID 1510; in the data active = inhibition above about 29%;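 note: 0% = wells stimulated with agonist and 100% = vehicle wells without agonist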
* = called active by the depositor; i = inactive; . = not tested or not shown; ! = a repeat was not active.

SMILES	Insulin prom inh	PGE2 EP2 inh	S1P4 agonist	S1P3 antagonist	EP2 mod	S1P4 antag
c1coc(C2OCC3(CO2)COC(c2ccco2)OC3)c1 (stereo unspecified)	.	54*	0	-11	33	-6
O=C(NC1(c2ccc3c(c2)OCO3)CCCC1)c1ccc2c(c1)OCO2	.	8	.	.	-68	.
Cc1ccc2cc(C#N)c(SCC(=O)Nc3cccc(Cl)c3C)nc2c1	.	15	.	.	17	.
CCOC(=O)C1=C(N)OC2=C(C(=O)CC(C)(C)C2)C1c1ccc(C)cc1 (stereo unspecified)	.	15	.	.	79*	.
CN(C)c1ccc(/C=C/c2ccc3ccccc3[n+]2C)cc1	.	100*	-2	15	-25	-40
C=CCNc1nc(S(=O)Cc2ccc(C)cc2)nc2c1CCCC2 (stereo unspecified)	73*	4	-2	7	-17	-6
Cn1ccnc1C(NC(=O)Cc1ccc(S(C)(=O)=O)cc1)c1ccccc1 (stereo unspecified)	.	6	.	.	13	.
Cc1ccc(-n2nnc3c(=O)oc4ccccc4c32)cc1	44	86*	0	2	-17	-9
N[C@@H](CSC1(c2ccc(Cl)cc2)c2ccccc2-c2ccccc21)C(=O)O	.	44*	.	.	5	.
Cc1ccc(-c2cc3ccccc3nc2N2CCCC2)cc1	28	11	-2	.	62*	-3
COC(=O)c1ccccc1NC(=O)C/C(C)=N/NC(=O)CC#N	71*	8	2	-4	17	-13
COc1cc(S(=O)(=O)Nc2ccc(C)cc2)ccc1N=Cc1c(C)[nH]n(-c2ccccc2)c1=O	72*	4	1	-5	10	-20
C(=C\c1nc2ccccc2[nH]1)/c1ccccc1	93*	17	0	.	1	1
CCCN1/C(=C2/SC(=S)N(CC)C2=O)C=Cc2ccccc21	-243	11	2	.	63*	-19
COc1cccc2c1C(=O)c1c(O)c3c(c(O)c1C2=O)C[C@@](O)(C(=O)CO)C[C@@H]3O[C@H]1C[C@H](N)[C@@H](O)[C@H](C)O1	.	18	.	.	.	.
Clc1ccc(-c2cc3ccccc3nc2N2CCCC2)cc1	-38	10	3	.	64*	-10
CSc1ccc(/C=C(/Sc2nnc(-c3ccccc3)o2)C(=O)O)cc1	80*	9	1	-11	-14	6
CC(=O)Nc1cc(OC(C)=O)c2nonc2c1OC(C)=O	i	21	-3	54*	.	109*
CCOc1ccc(-n2c(COc3cccc4ccccc34)nnc2SCC(N)=O)cc1	.	15	.	.	-66	.
CC(=O)Nc1ccc(Nc2cc(C)nc3c(-c4ccccc4)cnn23)cc1	75*	14	3	-6	-21	3
CCOC(=O)c1csc(N)c1-c1ccc([N+](=O)[O-])cc1	.	8	2	-2	63*	-1
Cc1cc(C)n(C(=O)CNC(=O)Cc2ccccc2)n1	58	8	5	-4	-95	-29
CCCn1nnc(NC(=O)c2cc(Br)ccc2OC)n1	84*	5	-2	-6	-10	-5
Cc1cc(N)n2ncc(-c3ccccc3)c2n1	87*	15	3	.	-10	7
N#CC1=C(N)Oc2n[nH]c(-c3cccs3)c2C1c1c(Cl)cccc1Cl (stereo unspecified)	.	2	.	.	45	.
SMILES	Insulin prom inh	PGE2 EP2 inh	S1P4 agonist	S1P3 antagonist	EP2 mod	S1P4 antag
Oc1ccc(/C=N/N2CCN(C3c4ccccc4-c4ccccc43)CC2)cc1	.	14	1	-8	10	9
Cc1cccn2c(=O)c(C=NCCO)c(Nc3ccc(Cl)cc3)nc12	.	4	-3	-12	24	3
COCCNC(=O)/C=C/c1c(Cl)cccc1Cl	71*	5	2	-2	3	-19
O=C(CSc1ncnc2sc3c(c12)CCCC3)OCc1ccccc1	.	8	.	.	62*	.
O=C(Nc1ccsc1C(=O)N1CCCC1)c1ccccc1	91*	6	1	0	14	-15
CCCC(=O)Nc1c(C(=O)OCC)oc2ccccc12	.	7	1	-19	18	-18
Cc1cc2cc(CN(CCO)C(=S)Nc3ccccc3)c(=O)[nH]c2cc1C	.	14	.	.	-38	.
COC(=O)c1ccc(-n2c(C)ccc2-c2ccccc2)cc1	4	10	1	.	60	-4
Cc1nn(-c2ccccc2)c(Cl)c1/C=N/Nc1nc2ccccc2n1C	78*	7	1	18	9	3
CN(CC(=O)NCCC1=CCCCC1)S(=O)(=O)c1ccc2c(c1)c(=O)n(C)c(=O)n2C	.	14	-1	74*	8	1
COC(=O)c1cc(NC(=O)c2ccc(Cn3cc(Cl)cn3)o2)cc(C(=O)OC)c1	93*	.	0	-27	-17	1
CC1(C)CC(=O)C(C(c2ccccc2F)C2C(=O)CC(C)(C)CC2=O)C(=O)C1	38	18	0	.	-8	2
Nc1nnc(CCS(=O)(=O)c2ccc(Cl)c(Cl)c2)s1	.	11	.	.	0	.
C[C@H](NC(=O)c1ccc(Cl)c(Cl)c1)c1ccc(-c2ccccc2)cc1	.	55*	.	.	-41	.
CC1(C)C=C(c2ccc(O)cc2)CC(C)(C)N1	64	-5	20*	16	-2	14
S=C(NNc1nc(Nc2ccccc2)nc(N2CCCCC2)n1)NC1CCCCC1	-44	5	3	-19	43	-9
COc1cccc(OCC2CCCN(S(=O)(=O)c3cn(C)nc3C)C2)c1 (stereo unspecified)	.	3	.	.	-39	.
O[N+]1=CC=CCC1=S.On1ccccc1=S.[Zn]	.	118*	.	.	-38	.
CCC1(C)Cc2ccccc2-c2nc3n(c(=O)c21)CC(C(=O)O)S3 (stereo unspecified)	.	16	1	-38	3	-11
CCOC(=O)c1cccc(S(=O)(=O)N(Cc2cc3cc(C)c(C)cc3[nH]c2=O)CC2CCCO2)c1 (stereo unspecified)	.	11	.	.	34	.
CCCCCC1C(=O)CCC1CC(=O)O (stereo unspecified)	.	12	.	.	24	.
COc1ccc2nc(N3C(=O)C(O)=C(C(=O)c4ccco4)C3c3cccc(O)c3)sc2c1 (stereo unspecified)	.	18	.	.	-32	.
O=C(CN1C(=O)[C@H]2CCCN2C(=O)c2ccccc21)N1CCCc2ccccc21	.	4	.	.	3	.
COc1ccc(-c2nnc(N)s2)cc1	75*	9	1	-52	-17	-18
Cc1ccccc1OCC(O)Cn1c(NN)nc2c1c(=O)n(C)c(=O)n2C (stereo unspecified)	.	5	.	.	-23	.
Cc1ccccc1CSc1ncnc2ccccc12	.	13	0	-15	62*	1
Cc1c(Cl)c(C(F)(F)F)nn1CC(=O)N1CCSCC1	100*	14	1	.	21	3
N#CCCSc1nc(N2CCOCC2)c2c(c1C#N)CCCC2	64	8	1	.	27	3
COc1ccc(Nc2nnc(Cc3ccc(Cl)cc3)c(=O)[nH]2)c(OC)c1	.	6	0	.	-9	0
O=C(CSc1ncnc2sc3c(c12)CCCC3)NNC(=O)c1ccccc1	.	8	.	.	-48	.
